{
  "source": "ChEMBL document CHEMBL4888484",
  "about": "“Replenishing the malaria drug discovery pipeline: Screening and hit evaluation of the MMV Hit Generation Library 1 (HGL1) against asexual blood stage Plasmodium falciparum ,using a nano luciferase reporter read-out” (2022)",
  "note": "Screen size: about 4,800 compounds; about 410 (8.5%) showed an effect of 50% or more. Only a selection was taken, and strong results are over-represented in it overall.",
  "data": [
    {"tested_on": "Plasmodium falciparum", "test": "Confirmatory screen in NF54 pLDH assay, in single point, at 2uM, 72h", "type": "functional, Erythrocyte", "conditions": "timepoint 72 hour", "units": {"% Inhibition": "%"}, "values": [
      {"molecule": "COc1ccccc1N(CC(=O)NCCN1CCOCC1)S(=O)(=O)c1ccc(C)cc1", "% Inhibition": 7},
      {"molecule": "COc1cc(OC)cc(C2(O)CCN(C(=O)CCc3ccccc3F)CC2)c1", "% Inhibition": -20},
      {"molecule": "O=C([C@@H]1CCCN1c1ncc(C(F)(F)F)cc1Cl)N1Cc2ccccc2C1", "% Inhibition": -18},
      {"molecule": "O=C(NCCCn1ncc2c(Cl)cccc21)C1CCC1", "% Inhibition": 8},
      {"molecule": "N#Cc1c(-c2ccccc2)cc(-c2ccccc2)n(C(=O)c2ccc(F)cc2)c1=O", "% Inhibition": 9},
      {"molecule": "N#CC(c1ccc(Cl)cc1)N1N=C(c2ccccc2)CC1c1ccccc1", "note": "(stereo unspecified)", "% Inhibition": 10},
      {"molecule": "FC(F)(F)C1CN(c2nc(-c3ccccn3)nc3c2CCC3)C1", "% Inhibition": 54},
      {"molecule": "COc1ccc(N2CCN(c3nc(-c4ccccc4)cs3)CC2)cc1", "% Inhibition": 0},
      {"molecule": "COc1ccc(CNc2nc(-c3nnc(-c4ccccc4)o3)nc3ccccc23)cc1", "% Inhibition": -3},
      {"molecule": "CCN(CC)c1ccc(C(=O)C(F)(F)F)c(O)c1", "% Inhibition": 0},
      {"molecule": "Cc1cc(NC(=O)NC(C)C)c2[nH]c(C(=O)N3CCOCC3)c(-c3ccccc3)c2c1", "% Inhibition": 9},
      {"molecule": "O=C(Nc1nncs1)c1cccc(C(=O)Nc2nncs2)n1", "% Inhibition": 64},
      {"molecule": "O=S1(=O)N=C(n2ccnc2)c2ccccc21", "% Inhibition": -17},
      {"molecule": "CN(C(=O)CN(CCO)c1ccc(Br)cc1)C1CC1", "% Inhibition": 2},
      {"molecule": "COc1cc(CNC2CCCCC2)cc(Br)c1OCc1ccccc1Cl", "% Inhibition": 8},
      {"molecule": "CC(C)c1ccc(-c2nc(CN3CCCCC3)cc(CN3CCCCC3)c2O)cc1", "% Inhibition": 95},
      {"molecule": "Cc1cc(C)cc([C@@H](O)CNC(=O)NCC(C)(C)c2ccncc2)c1", "% Inhibition": 3},
      {"molecule": "O=C(Cn1cnc2ccc(Cl)cc2c1=O)NCc1ccc2c(c1)OCO2", "% Inhibition": -5},
      {"molecule": "CC(C)CC[C@@H](CCNCCN(C)C)c1ccc(Cl)cc1", "% Inhibition": 103},
      {"molecule": "CN(C)c1nc(N)cc(-c2cccc3cccnc23)n1", "% Inhibition": 55},
      {"molecule": "COc1cc([C@H]2CC(=O)Nc3c2cnn3C)ccc1OCc1ccccc1", "% Inhibition": -8},
      {"molecule": "CCN1C(=O)Cc2cc(NS(=O)(=O)Cc3ccccc3)ccc21", "% Inhibition": 12},
      {"molecule": "Cc1ccnc(N2CCN(S(=O)(=O)Cc3ccon3)CC2)c1", "% Inhibition": 15},
      {"molecule": "Cn1ccc(C2=Nc3ccccc3NC(=O)C2)n1", "% Inhibition": -4},
      {"molecule": "Cc1cc(C)n(-c2nnc(-c3ccccc3)c(-c3ccccc3)n2)n1", "% Inhibition": 10},
      {"molecule": "O=c1[nH]cnc2c1nc(N1CCCCC1)n2C1OC(CO)C(O)C1O", "note": "(stereo unspecified)", "% Inhibition": 3},
      {"molecule": "COc1cccc(CNCCCn2ccnc2)c1OCc1ccc(F)cc1", "% Inhibition": 10},
      {"molecule": "Cc1sc(NC(N)=O)nc1Cc1ccccc1", "% Inhibition": 10},
      {"molecule": "O=C(O)c1cc(C=Cc2ccc3ncccc3c2)ncn1", "% Inhibition": 11},
      {"molecule": "CCn1cc(C(=O)Nc2ccc(C(=O)N3CCCCC3)cc2)cn1", "% Inhibition": 5},
      {"molecule": "COc1ccc(OC)c(CCNC(=O)Cn2ccc3cc(S(=O)(=O)N4CCCC4)ccc32)c1", "% Inhibition": 11},
      {"molecule": "O=C(NCCN1CCCC1)c1ccc2c(c1)OCCO2", "% Inhibition": -7},
      {"molecule": "O=C(c1ccccc1)C1C(c2ccccc2)N1C(=O)c1ccc(Cl)cc1Cl", "note": "(stereo unspecified)", "% Inhibition": 6},
      {"molecule": "Cc1cc(C)c(S(=O)(=O)Cc2ccccc2)c(O)n1", "% Inhibition": 12},
      {"molecule": "FC(F)(F)c1cnc(-c2csc(NC3CCCCC3)n2)c(Cl)c1", "% Inhibition": 15},
      {"molecule": "Cc1nn(C)cc1-c1n[nH]cc1Br", "% Inhibition": 7},
      {"molecule": "Cc1ccccc1[C@H](CC(=O)O)NC(=O)C(F)(F)F", "% Inhibition": 16},
      {"molecule": "O=S(=O)(Cc1ccccc1)N1CCC2(CCCCC2)C1", "% Inhibition": 6},
      {"molecule": "O=C(Nc1ccc(N2CCOCC2)cc1)Nc1ccc(F)cc1F", "% Inhibition": 7},
      {"molecule": "c1ccc(Oc2ccnc(NCC34COCCN3CCOC4)n2)cc1", "% Inhibition": -13},
      {"molecule": "CN(Cc1cnn(-c2ccccc2)n1)c1ncnc2[nH]ncc12", "% Inhibition": 10},
      {"molecule": "O=C(CC1CCOCC1)NCc1ccccn1", "% Inhibition": -24},
      {"molecule": "CC1CCCN(c2nc(O)c3c(n2)NC(=O)CC3c2cccc(C(F)(F)F)c2)C1", "note": "(stereo unspecified)", "% Inhibition": 9},
      {"molecule": "COc1cccc(CNCCCN2CCOCC2)c1OCc1ccc(F)cc1Cl", "% Inhibition": 1},
      {"molecule": "CS(=O)(=O)CC1(CC(=O)N[C@H](c2ccccc2)C2CCC2)CC1", "% Inhibition": 11},
      {"molecule": "CCC1C(C(=O)NCCN(C)CCOC)CCN1C(=O)OC(C)(C)C", "note": "(stereo unspecified)", "% Inhibition": 1},
      {"molecule": "CN(Cc1ccc(-c2ccccc2)cc1)c1cc([C@H]2C[C@@H](N)C2)nc(N)n1", "% Inhibition": 54},
      {"molecule": "O=C(Nc1[nH]c(=O)ncc1F)c1cccc2ccccc12", "% Inhibition": 72},
      {"molecule": "COc1c2c(cc3c1[C@@H](C#CCOc1ccccc1)[N+](C)(C)CC3)OCO2", "% Inhibition": 68},
      {"molecule": "O=C(Nc1nncs1)NC(C1CC1)C1CC1", "% Inhibition": 5},
      {"molecule": "Clc1ccc(-c2onc3c2CCCC3)cc1", "% Inhibition": 9},
      {"molecule": "O=C(Cn1nc(C2CC2)nc1C1CC1)N1CCOCC1", "% Inhibition": 11},
      {"molecule": "CCc1ccc(-c2cc3c(=O)n(CC(=O)N4CC(C)CC(C)C4)ncn3n2)cc1", "note": "(stereo unspecified)", "% Inhibition": 11},
      {"molecule": "Cc1cc(NC(=O)C(=O)NC2CC(C)CC(C)(C)C2)n(-c2nc3c(c(=O)[nH]2)CCC3)n1", "note": "(stereo unspecified)", "% Inhibition": 84},
      {"molecule": "C[C@@H](CNS(=O)(=O)c1ccco1)N(C)S(=O)(=O)c1ccco1", "% Inhibition": 4},
      {"molecule": "O=C(Nc1ccccc1)c1ccc2c(c1)C(=O)N(CCc1ccccc1)C2=O", "% Inhibition": -15},
      {"molecule": "Cc1ccc[n+](Cc2ccc3ccccc3n2)c1", "% Inhibition": 53},
      {"molecule": "COc1ccc(OC)c(S(=O)(=O)N2C[C@H]3CCCC(=O)N[C@H]3C2)c1", "% Inhibition": 9},
      {"molecule": "CCc1nnc2cc(N3CCN(C(=O)c4ccc(OC)cc4)CC3)cnn12", "% Inhibition": 11},
      {"molecule": "COc1ccc(S(=O)(=O)N2CC[C@@H]3[C@@H](COCCN3Cc3ccccc3)C2)cc1", "% Inhibition": 0},
      {"molecule": "CC[n+]1ccc(-c2ncc(-c3ccc(C(C)(C)C)cc3)o2)cc1", "% Inhibition": 55},
      {"molecule": "Cc1ccc(C(=O)Nc2cc3c4c(c2)C2CCCC2CN4CC2CCCC32)cc1", "note": "(stereo unspecified)", "% Inhibition": 54},
      {"molecule": "O=C(N[C@@H](N1CCOCC1)C(Cl)(Cl)Cl)c1ccccc1Cl", "% Inhibition": 8},
      {"molecule": "CCc1ccsc1CN=C(N)NC1CCCCC1", "% Inhibition": -9},
      {"molecule": "O=S1(=O)c2ccccc2N=NN1Cc1ccc(Cl)cc1", "% Inhibition": -19},
      {"molecule": "CCn1c(=O)c(N2CCC(C(=O)NCCCc3ccccc3)CC2)nc2cccnc21", "% Inhibition": -22},
      {"molecule": "O=C(c1ccccc1Cl)N1CCC[C@H](n2cnc3ccccc3c2=O)C1", "% Inhibition": -12},
      {"molecule": "CNc1nc(NCCc2ccccc2)nc2ccccc12", "% Inhibition": 92},
      {"molecule": "CN(C)c1nc(CN2CCC[C@H](c3n[nH]c(-c4ccccc4)n3)C2)ns1", "% Inhibition": 2},
      {"molecule": "CCOc1cc(Cl)ccc1C(=O)NC1CCN(C[C@H]2CCOC2)CC1", "% Inhibition": 5},
      {"molecule": "O=c1[nH]c2cc3c(cc2c(=O)n1Cc1nc(-c2ccc(Cl)cc2)no1)OCO3", "% Inhibition": 9},
      {"molecule": "Cc1cc([C@H](Nc2ccccn2)c2cccnc2)c(NC(=O)c2ccccc2)s1", "% Inhibition": 4},
      {"molecule": "CCc1nnc2c(S(=O)(=O)Nc3cc(F)cc(F)c3)cccn12", "% Inhibition": 9},
      {"molecule": "O=S(=O)(c1ccc2nncn2c1)N(Cc1cccc(Cl)c1)c1ccccc1", "% Inhibition": 9},
      {"molecule": "CCC(=O)O[C@@]1(c2ccc(C3CC3)cc2)CCCN(Cc2ccccc2)C1", "% Inhibition": -1},
      {"molecule": "CCCOc1ccc(Nc2cc(C)nc3ccc(Cl)cc23)cc1", "% Inhibition": 63},
      {"molecule": "c1cc(CN2CCN(C3CCCCCC3)CC2)ccn1", "% Inhibition": -17},
      {"molecule": "CCc1c(NC(=O)[C@@H](C)C2CC2)nnn1CCc1ccc(OC)cc1", "% Inhibition": 12},
      {"molecule": "Cc1nn(-c2ccccc2)c2nc(Cc3ccccc3)nc(N3CCCN(C(=O)NC4CCCCC4)CC3)c12", "% Inhibition": 8},
      {"molecule": "CCCCCc1c(C)nc2[nH]n(-c3ccccc3)c(=O)c2c1O", "% Inhibition": -22},
      {"molecule": "CCCC[C@H](CC)C(=O)Nc1c(C)cccc1CC", "% Inhibition": -8},
      {"molecule": "NC(=O)c1ccc(C(F)(F)F)n(C[C@H](O)c2cc(Cl)ccc2Cl)c1=O", "% Inhibition": 60},
      {"molecule": "CN(Cc1ccc(F)cn1)c1ccn(C)n1", "% Inhibition": 8},
      {"molecule": "Cc1ccc(Cl)cc1N1CCN(C(=O)c2ccc3noc(-c4ccc(F)cc4)c3c2)CC1", "% Inhibition": -13},
      {"molecule": "COc1ccc(CCN[C@@H]2c3ccccc3C(=O)N2C2CCCCC2)cc1OC", "% Inhibition": 10},
      {"molecule": "C[C@H]1CS(=O)(=O)N(c2ccc(C(=O)Nc3ccccc3Oc3ccccc3)c(Cl)c2)C1=O", "% Inhibition": -3},
      {"molecule": "CN(C)c1cccc(C(=O)N2CCN(c3ncc(F)cn3)C(=O)C2)c1", "% Inhibition": 10},
      {"molecule": "C=CCNC(=NC)NC1CCN(c2cc(OC)cc(OC)c2)CC1", "% Inhibition": 7},
      {"molecule": "Cc1cccc(CN2CCC[C@H](C(=O)c3ccc4c5c(cccc35)CC4)C2)n1", "% Inhibition": 67},
      {"molecule": "CCn1c(=O)c(N2CCN(C(=O)Nc3ccc(OC)cc3OC)CC2)nc2cccnc21", "% Inhibition": -17},
      {"molecule": "CCCOc1cccc2c(NC3CCN(CCOC)CC3)ccnc12", "% Inhibition": 48},
      {"molecule": "CC(C1Cc2ccccc2O1)N(C)Cc1nccn1S(=O)(=O)N(C)C", "note": "(stereo unspecified)", "% Inhibition": -8},
      {"molecule": "COc1ccc2c(c1)[n+](CC(=O)c1ccc(-c3ccc(Br)cc3)cc1)c(CO)n2C", "% Inhibition": 54},
      {"molecule": "CC(C)C(=O)N1CC[C@H](CC(=O)NCc2ccncc2)C1", "% Inhibition": 5},
      {"molecule": "Cc1c(S(=O)(=O)NCCn2nc(C(F)(F)F)cc2C)cnn1C", "% Inhibition": 8},
      {"molecule": "COc1ccc(-c2cn3cc(C)nc3n2C)cc1", "% Inhibition": 0},
      {"molecule": "Cc1nnc(-c2ccccc2NC(=O)CCC2CCC(C)O2)o1", "note": "(stereo unspecified)", "% Inhibition": -16},
      {"molecule": "Cc1ccccc1N1CCN(C(=O)c2ccc3ncccc3c2)CC1", "% Inhibition": 9},
      {"molecule": "CC(C)C(C(=O)O)N1Cc2c(cc(O)c3c2OC2(C3)C(C)CCC3C(C)(C)C(O)CCC32C)C1=O", "note": "(stereo unspecified)", "% Inhibition": 5},
      {"molecule": "O=C(Nc1ccc(N2CCn3c(nc4ccccc43)C2)cc1)c1ccc(F)cc1", "% Inhibition": 14},
      {"molecule": "CCN1CCN(c2cccc(NC(=O)c3ccc4[nH]c5ccccc5c(=O)c4c3)c2)CC1", "% Inhibition": 100}
    ]}
  ]
}
